Compound activity deposited in PubChem BioAssay by National Center for Advancing Translational Sciences (NCATS).
TrxR1 substrate = qHTS Assay for Substrates of Mammalian Selenoprotein Thioredoxin Reductase 1 (TrxR1): qHTS. Thioredoxin reductase 1, cytoplasmic (Rattus norvegicus), O89049. purified TrxR1 substrate turnover, NADPH consumption readout. Potency, µM (doses to about 114 µM), for inactives: top-dose activity change, negative = substrate turnover. 0.01% of 390,000 active; note: % is set by controls: 0 for no effect and ±100 for the full control effect; nearly all actives have a fitted effect of over 50% in size
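Rat TrxR1, dispensed at 90 nM, was prereduced with 400 uM NADPH (final) for 5 min at ~22 deg C, then incubated with compound 15 min before 400 uM selenite. A first-read NADPH fluorescence drop versus no-compound background flagged substrates.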
Apoferritin bind = qHTS Assay for Identification of Novel General Anesthetics; Ferritin light chain (Equus caballus), P02791; AID 485281, 2010; apoferritin/1-aminoanthracene competitive binding, fluorescence; 0.074% of 350,000 active; Potency, µM (top dose mostly 77.5 µM), for the others: top-dose activity change, negative = displacement, usual class: inhibitors; note: % is set by controls: 0 for no effect and ±100 for the full control effect; nearly all actives have a fitted effect of over 20% in size
Target sequence (P02791 2-175 limits assumed): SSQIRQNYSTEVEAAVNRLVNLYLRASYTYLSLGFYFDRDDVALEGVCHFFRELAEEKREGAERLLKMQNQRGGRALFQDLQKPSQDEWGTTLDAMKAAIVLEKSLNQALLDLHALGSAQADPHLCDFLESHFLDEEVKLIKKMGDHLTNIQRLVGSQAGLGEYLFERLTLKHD
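Probe: 1-aminoanthracene (50% saturated, PBS). Protein: horse-spleen apoferritin, 10 uM. Incubation: 10 min, room temperature. Detection: 380 nm excitation, 535 nm emission. Analysis: normalized response, four-parameter Hill.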
TrxR1 inh = qHTS Assay for Inhibitors of Mammalian Selenoprotein Thioredoxin Reductase 1 (TrxR1): qHTS; Thioredoxin reductase 1, cytoplasmic (Rattus norvegicus), O89049; 1% of 390,000 active; Potency, µM (top dose mostly 114 µM), inactives show top-dose activity change, negative = inhibition, usual class: inhibitors; recombinant rTrxR1, NADPH fluorescence consumption, selenite substrate; note: % is set by controls: 0 for no effect and ±100 for the full control effect; nearly all actives have a fitted effect of over 65% in size
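Rat TrxR1 (90 nM in the dispensed reagent) was pre-reduced with 400 uM NADPH for 5 min at room temperature, then incubated with compound for 15 min. After 400 uM selenite was added, NADPH fluorescence (Ex 340/Em 450 nm) was followed for 8 min.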
ALOX12 inh = Primary qHTS assay for inhibitors of human arachidonate 12S-lipoxygenase (ALOX12): Round 2; Polyunsaturated fatty acid lipoxygenase ALOX12 (Homo sapiens), P18054; purified 12hLO, xylenol orange hydroperoxide absorbance; Potency, µM (series often up to 108 µM), without a hit: top-dose activity change, negative = inhibition, usual class: inhibitors; 1.1% of 580,000 active; AID 1671190, 2021; note: % is set by controls: 0 for no effect and ±100 for the full control effect
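Hydroperoxide product was detected by ferrous iron/xylenol orange as the 573 to 405 nm absorbance ratio. Arachidonic acid at 40 uM (final) was turned over for 30 min at room temperature by 150 nM human 12hLO, pH 7.0 Hepes buffer, after 15 min compound preincubation.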
GRP78 ERSR act = qHTS for Inducers of the Endoplasmic Reticulum Stress Response (ERSR) in Human Glioma: qHTS | U87-MG GRP78 promoter luciferase reporter, 16 h | AID 602332, 2012 | Potency, µM, inactives show top-dose activation, most hits filed as activators | 0.02% of 420,000 active; note: series mostly up to about 76 µM; % of control where 0% means no effect; nearly all actives have a fitted effect of over 35% in size
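Stably transfected U87-MG glioma cells carrying a GRP78-based luciferase sensor; 16 h compound incubation. Luminescence end-point read 10 min after Bright-Glo addition at room temperature.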
IDH1 R132H inh = qHTS for Inhibitors of mutant isocitrate dehydrogenase 1 (IDH1): qHTS; IDH1-R132H enzyme, NADPH consumption, diaphorase/resazurin fluorescence; AID 602179, 2012; 0.093% of 390,000 active; Potency, µM (top dose mostly 76.6 µM), for inactives: at the top dose activity change, negative = inhibition, hits mostly inhibitors; Isocitrate dehydrogenase [NADP] cytoplasmic (Homo sapiens), O75874; note: % is set by controls: 0 for no effect and ±100 for the full control effect; nearly all actives have a fitted effect of over 65% in size
Target sequence (O75874 whole entry R132H, stated change not applied): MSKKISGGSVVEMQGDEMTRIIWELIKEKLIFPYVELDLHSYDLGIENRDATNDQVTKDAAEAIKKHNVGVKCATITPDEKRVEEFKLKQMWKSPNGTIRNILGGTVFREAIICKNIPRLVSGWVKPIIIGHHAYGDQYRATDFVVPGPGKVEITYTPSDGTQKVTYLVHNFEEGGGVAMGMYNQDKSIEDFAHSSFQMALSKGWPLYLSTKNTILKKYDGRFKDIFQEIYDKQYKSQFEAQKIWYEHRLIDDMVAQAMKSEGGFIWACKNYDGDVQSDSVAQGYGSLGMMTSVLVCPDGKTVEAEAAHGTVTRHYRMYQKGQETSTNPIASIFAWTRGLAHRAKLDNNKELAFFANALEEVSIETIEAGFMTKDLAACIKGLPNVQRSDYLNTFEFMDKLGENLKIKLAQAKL
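IDH1-R132H (0.5 ug/mL) preincubated 30 min with compound, then NADPH (0.016 mM) and alpha-KG (2 mM) added; 80 min at RT, pH 7.5. Remaining NADPH coupled via diaphorase/resazurin to fluorescence (540/590 nm); concentration-response curves normalized to no-enzyme control.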
* hit, by the source's call; ? = inconclusive; . = not tested or not shown; ! = not confirmed by another sample; [ ] = dose if it differs, or a comment. Hits are enriched below; roughly 1.7% of the tested compounds scored in any of these assays. Calls come from the whole dose curve; as a rule, active = well fitted curve in the direction sought with a large enough effect; inconclusive = small, poorly fitted or top-dose-only effect, or another doubt; inactive = no such curve, though single readings can be large; an effect the other way counts as inactive or inconclusive. Potency is the fitted concentration of half-maximal effect.

SMILES | TrxR1 substrate | Apoferritin bind | TrxR1 inh | ALOX12 inh | GRP78 ERSR act | IDH1 R132H inh
Cc1ccc(C(=O)NC(=S)NNC(=O)COc2ccc([N+](=O)[O-])cc2)cc1 | 8%[0.0914 µM] | -8% | ? | ? | -3% | -10%
Cc1ccc(NC(=O)C2=C(c3ccccc3)S(=O)(=O)CCS2(=O)=O)cc1 | 1% | -5% | 0.32µM* | -17% | -19% | 3%
O=C(CC(Nc1ccc(F)cc1)C(=O)O)c1ccccc1 (centres undefined) | -1% | -2% | 14µM* | -22% | 0% | 10%
O=C1ON=C(c2ccccc2)/C1=C\c1ccco1 | 2% | 6% | -6% | 6.3µM* | -1% | 2%
O=C(OCC(=O)N1N=C(c2ccc(Cl)cc2)CC1c1ccco1)c1cccnc1 (centres undefined) | 0% | . | 7.1µM* | -58% | -8% | 2%
COc1cccc(-n2sc3c(c2=S)-c2cc(OC)ccc2NC3(C)C)c1 | -3% | -23% | -16% | ? | -5% | -2%
CC(C(=O)Nc1sc2c(c1C(=O)NCc1ccco1)CCCC2)N1C(=O)c2ccccc2C1=O (centres undefined) | -6%[57.1 µM] | -11% | -5%[57.1 µM] | -43% | 2% | -8%
C(=N\Nc1ccccc1)/c1ccc(N2CCOCC2)cc1 | -8% | -22% | ? | 14µM* | 3% | 0%
CCCCCC1CCC(c2ccc(-c3ccc(CC)cn3)cc2F)CC1 (centres undefined) | . | . | . | -15% | . | .
COc1ccc(S(=O)(=O)Nc2nc3ccccc3nc2Nc2ccccc2F)cc1 | . | . | . | -29% | . | .
Cc1ccc(S(=O)(=O)NCC(=O)N(CCc2ccccc2)CC(=O)NCc2ccco2)cc1 | 2% | -17% | 22µM* | 0% | 1% | 4%
CCOC(=O)c1oc2ccccc2c1CN1CCCCC1 | 10% | -3% | 38% | -10% | -3% | -3%
CC(C)(C)OC(=O)NCCc1nnc(SCc2ccccc2Cl)o1 | -6% | ? | -4% | 0% | 2% | 3%
Cc1cc(NC(=O)CCC(=O)N(CC(=O)NC2CCCC2)c2ccccc2)no1 | -5% | -9% | -11% | -21% | -2% | -2%
CC[n+]1c(/C=C2\Sc3ccccc3N2C)ccc2cccc(C)c21 | 4%[57.1 µM] | ? | 11%[57.1 µM] | 45µM* | -14% | 3%
COc1cccc(/C=C(/C#N)C(=O)c2c(Cl)cccc2Cl)c1 | . | . | . | 7.1µM* | . | .
COc1cc(NC(=S)N2CCC(C(O)(c3ccccc3)c3ccccc3)CC2)cc(OC)c1 | 0% | -17% | 8% | 40µM* | -6% | -1%
CCC(c1nc2ccccc2[nH]1)n1c(=O)c(-c2ccco2)nc2ccccc21 (centres undefined) | . | . | . | 25µM* | . | .
O=c1c(-c2ccccc2)nc2ccccc2n1C(c1ccccn1)c1nc2ccccc2[nH]1 (centres undefined) | . | . | . | -27% | . | .
Cc1nc(SCCc2nc3ccccc3[nH]2)c2oc3ccccc3c2n1 | 4%[57.1 µM] | . | -14% | 14µM* | -3% | .
O=C(CC1CC2CCC1C2)Nc1ccc(F)cc1 (centres undefined) | . | . | . | 51% | . | .
O=c1cc(CN2CCCCC2c2ccccn2)[nH]c2ccc(F)cc12 (centres undefined) | . | . | . | 7.9µM* | . | .
FC(F)(F)c1ccc(N2C3CCC2CN(Cc2ccc(Cl)cc2)C3)cc1 | . | . | . | 28% | . | .
Cc1ccc(CCNC(=O)CS(=O)Cc2nc(-c3ccccc3F)oc2C)cc1 (centres undefined) | 2% | -15% | 32µM* | 6% | 0% | -8%
CNC(=S)N/N=C/c1cn(CCOc2ccccc2OC)c2ccccc12 | -6% | -1% | 9%[57.1 µM] | ? | -3% | 4%
SMILES | TrxR1 substrate | Apoferritin bind | TrxR1 inh | ALOX12 inh | GRP78 ERSR act | IDH1 R132H inh
O=C1CCc2c(Cl)cc(Cl)c(O)c21 | . | . | . | 5.6µM* | . | .
CC1(C)CS(=O)(=O)N(c2ccc(C(=O)Nc3ccc4c(c3)OCCO4)cc2)C1=O | . | . | . | 110% | . | .
Cc1ccc(-c2cc(C(=O)Nc3cccc(S(=O)(=O)N(C)C)c3)c3ccccc3n2)o1 | 31% | 11% | ? | 6.3µM* | 0% | 11%
S=c1[nH]c2ccccc2n1CCOc1ccccc1 | -4% | -20% | 1% | 40µM* | 2% | -2%
COC(=O)COc1cc(OCC(=O)OC)c2c(C)c(Cl)c(=O)oc2c1 | 209% | -2% | ? | 0% | 13% | 0%
COc1cc(C#N)ccc1OCc1c(F)cccc1Cl | . | . | . | -7% | . | .
O=C1CC(c2ccccc2)c2ncn(-c3cc(F)ccc3F)c2N1 (centres undefined) | . | . | . | 5µM* | . | .
CCOC(=O)NC(CNC(=O)c1cccc(C)c1)CC(C)C (centres undefined) | . | . | . | 3% | . | .
COC(=O)C1=C(C)N(Cc2ccccc2)C(=S)NC1c1ccc(-c2ccccc2)cc1 (centres undefined) | . | . | . | 22µM* | . | .
CN1C(=O)Cc2cc(-c3csc(NC(C)(C)C)n3)ccc21 | . | . | . | 11µM* | . | .
COc1ccc(C(=O)CSc2nnc(-c3cnccn3)n2Cc2ccco2)cc1 | 15% | ? | ? | ? | -4% | 12%
CN(C)C(=O)c1ccc(NC(=O)c2cc(-c3ccco3)nc3ccccc23)cc1 | 30% | -12% | 40µM* | 16µM*! | -2% | 8%
O=C(CN1C(=O)NC2(CCCCC2)C1=O)NCCc1ccc(Cl)cc1 | . | . | . | 0% | . | .
Cc1ccccc1CNC[C@H]1O[C@@H]2C[C@@H](CC(=O)NCc3cnn(C)c3)O[C@@H]2[C@@H]1O | . | . | . | 1%[176 µM] | . | .
Cc1cccc(C)c1N=Nc1c(C)cc(O)cc1C | -1%[57.1 µM] | 25µM* | -47% | 0% | 4% | 0%
O=C(Nc1ccc(F)cc1)c1ccc(C(=O)N2CCCC(O)C2)cc1 (centres undefined) | 14%[57.1 µM] | . | 10µM* | 1% | 0% | -6%
